Test results published in the supplement of paper PMC10849652.
The full data set covers some 7,900 targets. This sample favours those with a hit. About 0.6% of all pairs of compound and target were hits.

Compound: C1=CC2=C(C=CC(=C2)/C=C\3/C(=O)NC(=NCC4=CC=CS4)S3)N=C1
Assay: log2 fold change, soluble protein after heating vs DMSO (PISA); higher = thermal stabilisation; K562 cells, 10 uM, 30 min; active = over 0.2 and 3.5 SD of the protein, either way, in both replicates (recomputed)
Summary of the method: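 Quantification of soluble protein used TMTpro 16plex LC-MS/MS, with channel sums equalised. Samples were the supernatant after 21,000xg for 90 min of pooled aliquots from K562 cells (2×10^6 cells/mL) treated with 10 μM compound for 30 min, heated for 3 min over 48°C-58°C, and extracted in PBS with 0.5% NP-40 at 4°C. Values, from duplicates, describe thermal stability against control samples on a log2 fold-change scale.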

UniProt O00220, sequence (O00220 whole entry, looked up): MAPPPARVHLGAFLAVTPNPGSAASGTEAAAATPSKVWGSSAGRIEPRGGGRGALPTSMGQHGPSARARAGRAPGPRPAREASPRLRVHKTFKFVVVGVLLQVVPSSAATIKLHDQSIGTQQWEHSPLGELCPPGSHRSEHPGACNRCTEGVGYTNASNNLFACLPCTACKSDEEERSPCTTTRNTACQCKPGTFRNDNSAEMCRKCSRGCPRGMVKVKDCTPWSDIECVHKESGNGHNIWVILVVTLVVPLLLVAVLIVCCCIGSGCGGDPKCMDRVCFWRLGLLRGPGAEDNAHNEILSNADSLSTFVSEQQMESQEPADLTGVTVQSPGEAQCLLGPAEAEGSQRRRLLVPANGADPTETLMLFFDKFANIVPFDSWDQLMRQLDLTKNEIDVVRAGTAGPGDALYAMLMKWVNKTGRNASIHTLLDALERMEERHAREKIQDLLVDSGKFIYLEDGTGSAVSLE
UniProt O60784, sequence (O60784 whole entry, looked up): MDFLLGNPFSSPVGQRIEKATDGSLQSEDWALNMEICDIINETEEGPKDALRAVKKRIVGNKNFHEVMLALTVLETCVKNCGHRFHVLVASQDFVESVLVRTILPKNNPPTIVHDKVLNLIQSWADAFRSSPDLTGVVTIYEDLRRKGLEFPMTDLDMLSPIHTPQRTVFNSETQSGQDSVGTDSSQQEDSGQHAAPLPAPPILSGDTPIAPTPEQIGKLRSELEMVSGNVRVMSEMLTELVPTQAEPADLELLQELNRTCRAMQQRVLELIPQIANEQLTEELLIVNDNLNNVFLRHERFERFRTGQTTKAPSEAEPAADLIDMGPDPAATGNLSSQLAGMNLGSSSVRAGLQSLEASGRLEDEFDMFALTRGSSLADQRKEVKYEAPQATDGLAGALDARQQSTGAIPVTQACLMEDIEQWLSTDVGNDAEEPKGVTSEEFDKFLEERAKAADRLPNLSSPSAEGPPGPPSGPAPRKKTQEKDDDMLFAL
UniProt P51809, sequence (P51809 whole entry, looked up): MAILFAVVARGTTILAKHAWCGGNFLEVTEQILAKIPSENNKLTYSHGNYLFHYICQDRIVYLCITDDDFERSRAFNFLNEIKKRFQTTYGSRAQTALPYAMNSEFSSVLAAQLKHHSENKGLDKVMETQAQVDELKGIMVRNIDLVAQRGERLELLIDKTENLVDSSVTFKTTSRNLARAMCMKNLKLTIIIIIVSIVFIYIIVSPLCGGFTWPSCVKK
UniProt Q5BJH2, sequence (Q5BJH2 whole entry, looked up): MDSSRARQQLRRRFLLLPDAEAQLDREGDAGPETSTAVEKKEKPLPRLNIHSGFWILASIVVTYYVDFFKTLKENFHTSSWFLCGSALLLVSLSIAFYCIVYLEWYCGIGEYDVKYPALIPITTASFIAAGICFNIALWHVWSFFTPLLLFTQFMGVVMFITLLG
UniProt Q6VEQ5, sequence (Q6VEQ5 whole entry, looked up): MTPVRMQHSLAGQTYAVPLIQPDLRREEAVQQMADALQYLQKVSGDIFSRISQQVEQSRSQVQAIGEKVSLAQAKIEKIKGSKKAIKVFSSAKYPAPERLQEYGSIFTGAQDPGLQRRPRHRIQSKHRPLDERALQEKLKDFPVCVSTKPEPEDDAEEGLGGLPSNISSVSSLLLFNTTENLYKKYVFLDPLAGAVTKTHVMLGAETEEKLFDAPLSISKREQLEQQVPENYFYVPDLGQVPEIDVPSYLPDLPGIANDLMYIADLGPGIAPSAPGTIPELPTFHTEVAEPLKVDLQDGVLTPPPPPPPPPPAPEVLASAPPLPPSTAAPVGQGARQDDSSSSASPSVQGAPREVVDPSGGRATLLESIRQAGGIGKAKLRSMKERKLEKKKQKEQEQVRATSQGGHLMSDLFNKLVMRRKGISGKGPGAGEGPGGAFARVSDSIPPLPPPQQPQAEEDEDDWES
UniProt P26368, sequence (P26368 whole entry, looked up): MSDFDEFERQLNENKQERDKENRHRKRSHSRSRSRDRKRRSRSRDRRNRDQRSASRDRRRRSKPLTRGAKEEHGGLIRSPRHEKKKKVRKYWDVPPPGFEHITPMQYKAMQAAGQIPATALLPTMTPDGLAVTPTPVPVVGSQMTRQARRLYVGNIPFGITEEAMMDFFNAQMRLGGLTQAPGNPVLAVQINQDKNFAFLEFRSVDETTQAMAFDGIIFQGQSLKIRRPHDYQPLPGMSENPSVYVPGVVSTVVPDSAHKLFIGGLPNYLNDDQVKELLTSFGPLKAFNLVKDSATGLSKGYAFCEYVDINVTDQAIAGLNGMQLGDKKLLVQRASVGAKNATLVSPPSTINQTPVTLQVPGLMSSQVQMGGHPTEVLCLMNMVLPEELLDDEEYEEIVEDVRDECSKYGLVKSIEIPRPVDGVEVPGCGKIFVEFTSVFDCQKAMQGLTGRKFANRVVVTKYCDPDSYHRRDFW
UniProt Q9UHP3, sequence (Q9UHP3 whole entry, looked up): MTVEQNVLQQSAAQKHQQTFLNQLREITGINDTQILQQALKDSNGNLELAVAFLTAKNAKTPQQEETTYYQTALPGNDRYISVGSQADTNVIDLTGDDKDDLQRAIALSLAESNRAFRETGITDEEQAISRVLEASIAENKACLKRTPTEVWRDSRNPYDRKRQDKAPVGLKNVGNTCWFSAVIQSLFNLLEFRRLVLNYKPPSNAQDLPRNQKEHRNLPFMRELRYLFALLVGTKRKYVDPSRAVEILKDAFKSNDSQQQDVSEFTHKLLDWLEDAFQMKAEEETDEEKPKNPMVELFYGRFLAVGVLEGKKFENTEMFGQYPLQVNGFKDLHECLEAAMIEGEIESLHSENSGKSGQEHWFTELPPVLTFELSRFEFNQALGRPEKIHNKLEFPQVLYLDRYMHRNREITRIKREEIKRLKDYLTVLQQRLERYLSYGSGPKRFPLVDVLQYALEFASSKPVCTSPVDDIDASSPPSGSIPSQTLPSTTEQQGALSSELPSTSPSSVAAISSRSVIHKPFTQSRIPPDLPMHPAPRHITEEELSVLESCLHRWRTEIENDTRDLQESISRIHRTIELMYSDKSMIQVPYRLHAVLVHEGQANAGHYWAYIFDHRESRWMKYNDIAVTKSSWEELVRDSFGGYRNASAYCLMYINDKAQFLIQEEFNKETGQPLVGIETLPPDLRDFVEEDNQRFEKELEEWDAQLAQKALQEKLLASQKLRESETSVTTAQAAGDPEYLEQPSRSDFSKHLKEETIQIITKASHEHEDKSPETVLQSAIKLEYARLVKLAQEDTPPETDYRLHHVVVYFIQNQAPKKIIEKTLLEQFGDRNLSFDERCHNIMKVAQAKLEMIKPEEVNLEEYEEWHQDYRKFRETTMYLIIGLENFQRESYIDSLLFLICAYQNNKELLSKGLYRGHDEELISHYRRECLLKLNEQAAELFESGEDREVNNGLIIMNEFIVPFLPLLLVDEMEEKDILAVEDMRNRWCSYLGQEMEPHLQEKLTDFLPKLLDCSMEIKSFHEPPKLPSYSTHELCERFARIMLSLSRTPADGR
UniProt Q99757, sequence (Q99757 whole entry, looked up): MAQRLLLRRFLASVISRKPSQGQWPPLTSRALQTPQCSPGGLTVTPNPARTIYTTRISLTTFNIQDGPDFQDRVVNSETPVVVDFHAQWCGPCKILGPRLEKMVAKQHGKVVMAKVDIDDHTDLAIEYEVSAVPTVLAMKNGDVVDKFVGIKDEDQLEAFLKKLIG
UniProt Q86UV5, sequence (Q86UV5 whole entry, looked up): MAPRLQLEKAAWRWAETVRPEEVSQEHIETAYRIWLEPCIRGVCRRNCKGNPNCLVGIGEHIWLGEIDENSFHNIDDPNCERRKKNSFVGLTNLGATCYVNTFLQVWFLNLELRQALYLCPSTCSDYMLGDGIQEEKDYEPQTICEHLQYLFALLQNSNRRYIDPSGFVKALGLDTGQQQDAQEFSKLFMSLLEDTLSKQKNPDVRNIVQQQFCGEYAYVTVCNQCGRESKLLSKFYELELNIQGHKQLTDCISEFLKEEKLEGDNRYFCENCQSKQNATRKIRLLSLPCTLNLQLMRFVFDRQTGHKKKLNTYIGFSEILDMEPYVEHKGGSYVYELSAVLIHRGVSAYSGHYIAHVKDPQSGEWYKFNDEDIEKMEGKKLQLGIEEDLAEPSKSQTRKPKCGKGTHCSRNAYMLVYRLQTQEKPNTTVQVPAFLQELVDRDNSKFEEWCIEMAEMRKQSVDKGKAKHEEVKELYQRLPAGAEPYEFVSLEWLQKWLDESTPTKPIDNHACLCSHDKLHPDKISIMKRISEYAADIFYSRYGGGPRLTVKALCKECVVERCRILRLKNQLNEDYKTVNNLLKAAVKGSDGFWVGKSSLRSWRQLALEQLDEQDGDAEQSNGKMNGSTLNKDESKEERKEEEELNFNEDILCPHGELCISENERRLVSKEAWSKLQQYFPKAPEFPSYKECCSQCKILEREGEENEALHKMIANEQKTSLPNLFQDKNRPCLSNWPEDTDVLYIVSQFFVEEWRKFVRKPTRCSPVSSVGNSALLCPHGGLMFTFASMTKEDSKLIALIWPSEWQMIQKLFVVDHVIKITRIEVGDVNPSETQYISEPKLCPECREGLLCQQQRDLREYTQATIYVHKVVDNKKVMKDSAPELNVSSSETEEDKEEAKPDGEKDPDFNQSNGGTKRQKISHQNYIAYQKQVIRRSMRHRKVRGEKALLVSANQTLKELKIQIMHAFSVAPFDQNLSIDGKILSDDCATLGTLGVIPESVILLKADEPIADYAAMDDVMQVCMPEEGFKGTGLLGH
UniProt Q9Y5K5, sequence (Q9Y5K5 whole entry, looked up): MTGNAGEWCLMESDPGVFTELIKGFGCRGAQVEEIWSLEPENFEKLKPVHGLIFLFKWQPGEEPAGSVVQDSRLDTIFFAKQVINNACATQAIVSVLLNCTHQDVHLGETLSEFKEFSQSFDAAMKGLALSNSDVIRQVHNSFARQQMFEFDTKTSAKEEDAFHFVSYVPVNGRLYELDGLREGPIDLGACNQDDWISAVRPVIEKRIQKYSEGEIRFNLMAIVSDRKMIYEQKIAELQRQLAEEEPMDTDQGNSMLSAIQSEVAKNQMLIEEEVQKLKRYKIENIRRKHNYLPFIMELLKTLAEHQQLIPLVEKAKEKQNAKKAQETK
UniProt Q8N4H5, sequence (Q8N4H5 whole entry, looked up): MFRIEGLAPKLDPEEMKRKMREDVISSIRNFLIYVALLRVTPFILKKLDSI

log2 fold change, inactive:
TRAPPC8 (UniProt Q9Y2L5) 0.094
TOMM5 isoform 2 (UniProt Q8N4H5) 0
TTC33 (UniProt Q6PID6) 0.176
TSFM (UniProt P43897) 0.189
XPO6 (UniProt Q96QU8) 0.093
VPS35L (UniProt Q7Z3J2) 0.044
UBE4B isoform 4 (UniProt O95155) 0
TOP2A isoform 4 (UniProt P11388) -0.061
TMEM128 (UniProt Q5BJH2) -0.437
WASH2P (UniProt Q6VEQ5) 0.041
UTP3 (UniProt Q9NQZ2) -0.068
UGDH (UniProt O60701) 0.046
WDR43 (UniProt Q15061) -0.028
TNFRSF10A (UniProt O00220) 0.049
XPOT (UniProt O43592) 0.037
VPS33A (UniProt Q96AX1) 0.057
VPS13B (UniProt Q7Z7G8) 0.048
TMEM63B (UniProt Q5T3F8) -0.066
U2AF2 (UniProt P26368) -0.045
TMEM120A (UniProt Q9BXJ8) 0
TXN2 (UniProt Q99757) 0.086
TOM1 isoform 2 (UniProt O60784) -0.006
VPS33B (UniProt Q9H267) 0.073
TOM1L1 (UniProt O75674) -0.038
USP48 isoform 8 (UniProt Q86UV5) 0.028
TTC4 (UniProt O95801) 0.061
VDAC1 (UniProt C9JI87) 0.13
UCHL5 isoform 3 (UniProt Q9Y5K5) -0.036
TXNL1 (UniProt O43396) -0.011
TMEM177 (UniProt Q53S58) 0.062
USP25 isoform 3 (UniProt Q9UHP3) 0.028
UBE2E3 (UniProt Q969T4) 0.083
TMEM263 (UniProt Q8WUH6) 0.058
UFD1 isoform 1 (UniProt Q92890) 0.012
VAMP7 (UniProt P51809) 0.016
VPS8 (UniProt Q8N3P4) 0.016
